A selection: hits, their analogues and other compounds. The true share with any hit is near 7%.
JMJD2A Tudor inh – JMJD2A Tudor domain (human) inhibition; Potency, µM (titrated, usually from 114 µM), for inactives: at the highest dose activity change, negative = inhibition, most hits filed as inhibitors; AlphaScreen JMJD2A-Tudor / H3K4me3 peptide binding; O75164; AID 504339; 4.4% of 390,000 active; also: potency is read from the fitted curve at half-maximal effect; % is scaled to controls: 0 for no effect and ±100 for the full control effect; nearly all actives have a fitted effect of over 50% in size
PLK1 PBD inh – blocks phosphopeptide binding to human PLK1 polo-box domain; Plk1 PBD binding of FITC phosphopeptide, fluorescence polarization; P53350; AID 720504; Potency, µM, inactives show max response, negative = inhibition, hits mostly inhibitors; 2.8% of 360,000 active; also: potency is read from the fitted curve at half-maximal effect; series mostly up to about 57 µM; % is scaled to controls: 0 for no effect and ±100 for the full control effect; nearly all actives have a fitted effect of over 65% in size
HP1b binding inh – blocks HP1-beta chromodomain binding to methylated histone tails. Potency, µM (titrated, usually from 114 µM), for inactives: at the highest dose activity change, negative = inhibition, actives largely listed as inhibitors. AlphaScreen HP1-beta / biotin-H3K9me3 peptide binding. P83916. AID 540317. 0.56% of 390,000 active; also: potency is read from the fitted curve at half-maximal effect; nearly all actives have a fitted effect of over 70% in size
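Compound inhibition of the preformed complex between 50 nM HP1-beta and 50 nM biotinylated H3K9me3 peptide was read by AlphaScreen. Buffer was PBS pH 7.4 with 0.01% Tween-20. Incubations ran 30 min at room temperature, with 10 ug/mL donor/acceptor beads.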
PI5P4K alpha inh – blocks human PI5P4K alpha kinase activity; P48426; PI5P4Kalpha enzyme, ADP-Glo luminescence, 60 min; stronger effect = lower value; max response, %; 1.2% of 330,000 active; AID 652105; active = max response of -50% or lower; inconclusive = between -30% and -50%; inactive = -30% or higher; also: value at the top dose of about 77 µM; % is scaled to controls: 0 for no effect and ±100 for the full control effect
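ADP-Glo luminescence end-point read after a 60 min room-temperature kinase reaction of PI5P4Kalpha plus substrate, initiated with ATP at 5 microM final. Buffer: 0.038 M HEPES pH 7.4, EGTA, 0.1% CHAPS, 5% DMSO.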
KAT2A inh – GCN5L2 (KAT2A) acetyltransferase inhibition. 0.21% of 390,000 active. Potency, µM (top dose mostly 58.9 µM), inactives show at the highest dose activity change, negative = inhibition, usual class: inhibitors. Q92830. GCN5L2 HAT assay, ThioGlo1 CoA-SH fluorescence. AID 504327; also: potency is read from the fitted curve at half-maximal effect; % is scaled to controls: 0 for no effect and ±100 for the full control effect
Target sequence (Q92830 whole entry, looked up): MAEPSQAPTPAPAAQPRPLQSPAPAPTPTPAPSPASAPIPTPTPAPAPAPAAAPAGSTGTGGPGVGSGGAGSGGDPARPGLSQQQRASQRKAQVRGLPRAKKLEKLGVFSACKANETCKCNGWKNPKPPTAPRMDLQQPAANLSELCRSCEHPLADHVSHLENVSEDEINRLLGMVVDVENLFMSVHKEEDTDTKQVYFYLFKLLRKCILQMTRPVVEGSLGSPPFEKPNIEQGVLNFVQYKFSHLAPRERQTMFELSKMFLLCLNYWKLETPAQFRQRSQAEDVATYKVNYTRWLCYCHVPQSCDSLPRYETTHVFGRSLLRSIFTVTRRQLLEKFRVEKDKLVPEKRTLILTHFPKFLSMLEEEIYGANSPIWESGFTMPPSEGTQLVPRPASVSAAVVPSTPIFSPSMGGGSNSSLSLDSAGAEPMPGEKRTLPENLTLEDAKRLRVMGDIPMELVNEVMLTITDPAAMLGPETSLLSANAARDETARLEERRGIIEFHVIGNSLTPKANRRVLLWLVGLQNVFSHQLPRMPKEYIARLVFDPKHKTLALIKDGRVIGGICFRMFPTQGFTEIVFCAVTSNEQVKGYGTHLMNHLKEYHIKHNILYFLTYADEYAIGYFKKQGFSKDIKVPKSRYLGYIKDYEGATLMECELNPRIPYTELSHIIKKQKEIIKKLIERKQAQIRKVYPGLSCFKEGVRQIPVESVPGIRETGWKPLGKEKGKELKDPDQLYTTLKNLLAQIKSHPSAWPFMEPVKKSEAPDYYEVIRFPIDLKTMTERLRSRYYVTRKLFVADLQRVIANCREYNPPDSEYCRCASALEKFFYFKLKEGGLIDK
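Compounds, pin-transferred from DMSO stocks, meet 20nM GCN5L2 for 15 min before the reaction begins with H3(1-25) peptide (75uM) and acetyl-CoA (70uM). Thiol-reactive ThioGlo1 reports CoA release over 20 min at room temperature.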
BAZ2B inh – inhibitors of human BAZ2B bromodomain | Q9UIF8 | AlphaScreen BAZ2B-H3K14Ac peptide displacement | Potency, µM (doses to about 114 µM), inactives show top-dose activity change, negative = inhibition, usual class: inhibitors | 4.4% of 360,000 active; also: potency is read from the fitted curve at half-maximal effect; % is scaled to controls: 0 for no effect and ±100 for the full control effect; nearly all actives have a fitted effect of over 60% in size
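Inhibition is scored as reduced AlphaScreen emission. The BAZ2B/b-H3(5-23)K14Ac complex (50 nM each) in PBS pH 7.4, 0.01% Tween-20 meets compound (up to 110 uM) for 30 min at RT before bead addition.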
* marks the source's active call; other numbers are inactive results; u = inconclusive; x = no result given; [ ] = another dose, or the depositor's remark. Unless noted, calls follow the shape of the dose curve; as a rule, active = well fitted curve in the direction sought with a large enough effect; inconclusive = small, poorly fitted or top-dose-only effect, or another doubt; inactive = no such curve, though single readings can be large; an effect the other way counts as inactive or inconclusive.

SMILES	JMJD2A Tudor inh	PLK1 PBD inh	HP1b binding inh	PI5P4K alpha inh	KAT2A inh	BAZ2B inh
CC(Oc1ccccc1F)C(=O)NNC(=O)Cc1ccc(S(=O)(=O)N2CCOCC2)s1 (stereo not drawn)	-17.0%	-3.4%	36.9%	-9.8	x	x
O=C1CS/C(=N/N=C\c2ccn[nH]2)N1	-20.6%	-20.0%	17.3%	6.1	-7.6%	50.1µM*
COC(=O)c1ccc(NC(=O)CCNS(=O)(=O)c2cccc3nsnc23)cc1	-13.0%	x	13.1%	x	-4.9%	-9.9%
O=S1OCCN1c1ccccc1 (stereo not drawn)	-21.7%	33.6µM*	17.8%	-10.6	-6.9%	-5.9%
COc1ccc(N2CCC(CNC(=S)Nc3cc(C)ccc3C)C2)cc1 (stereo not drawn)	39.8µM*	u	u	5.9	-5.5%	31.6µM*
N=C(N)SCc1ccccn1	22.4µM*	-13.5%	-4.4%	u	-9.8%	35.5µM*
O=C(Nc1ccnc(=O)[nH]1)c1sc2ccccc2c1Cl	-11.8%[11.4 µM]	26.7µM*	0.5%	-13.5	0.9%	-14.1%
CSc1nnc2c3ccccc3c3ccccc3c2n1	u	21.2µM*	u	-7.3	-3.8%	10.1%
Cc1ccc([N+](=O)[O-])cc1S(=O)(=O)Nc1cccc(S(=O)(=O)Nc2ccccc2C(=O)O)c1	-20.1%	-11.8%	-0.4%	-16.0	0.5%	x
Cc1cccc(C(=O)N2[C@@H](C(C)C)COc3cc(Br)ccc3S2(=O)=O)c1	-23.0%	21.2µM*	62.3%	-17.4	x	x
COc1cccc(/C=C/C(=C2/C(=O)N(c3ccccc3)N=C2C)c2ccccc2)c1OC	u	1.8%	-35.5%	4.6	0.8%	4.47µM*
Clc1ccccc1CNCC1CCCO1 (stereo not drawn)	-7.5%	-9.5%	21.7%	2.8	-0.9%	-28.1%
CCc1cccc(NC(=O)CCS(=O)(=O)c2cc3c(cc2C)NC(=O)CO3)c1	-2.1%	-22.9%	32.8%	-8.1	-17.3%	-3.7%
CC(=O)OCC1=C(C(=O)O)N2C(=O)[C@@H](NC(=O)CSc3ccncc3)[C@H]2SC1	17.8µM*	u	u	-4.2	-2.9%	44.7µM*
CC(/C=N/NC(=O)c1cccnc1)=C\c1ccco1	-18.8%	-13.8%	11.6%	x	-1.5%	-2.4%
Cc1ccc2sc(N(CCCN(C)C)C(=O)c3ccc(S(=O)(=O)N(C)Cc4ccccc4)cc3)nc2c1C	u	-2.2%	u	0.4	-2.3%	2.9%
CC(=O)Nc1ccc2c(c1)c1ccccc1n2C(C)=O	4.1%	4.2%	21.5%	-2.4	-0.7%	4.3%
Cc1c(C(=O)Nc2c(N)nc(SCC(=O)NCC3CCCO3)[nH]c2=O)cccc1[N+](=O)[O-] (stereo not drawn)	6.2%	2.3%	26.7%	1.7	-3.0%	-0.7%
COc1ccc2c(c1)c(=O)c(C(=O)c1ccccc1)cn2CC(=O)Nc1ccc2c(c1)OCO2	-13.6%	x	21.4%	x	-14.5%	u
Cc1cccc(N2CCN(CC(=O)NCC3CCCCC3)CC2)c1C	5.01µM*	-9.1%	u	x	-0.9%	50.1µM*
O=C(NNc1ccc([N+](=O)[O-])cc1)c1ccco1	-3.9%	-4.1%	11.0%	6.0	-6.1%	-10.7%
Cc1cc(C)c(OCCCNCc2ccccc2)c(Br)c1	25.1µM*	-4.0%	u	-2.8	-11.2%	50.1µM*
C[C@@H](NC(=O)[C@@H]1Cc2ccccc2CN1)C(=O)Nc1ccc2c(c1)OCCO2	u	3.36µM*	23.7%	-22.5	-1.5%	u
COc1ccc(CN2CCNC(=O)C2CC(=O)NC2CCCC2)c(C)c1C (stereo not drawn)	20µM*	9.47µM*	11.8%	u	-1.0%	u
O=S(=O)(c1cccc(Cl)c1Cl)N1CCN(C(=S)NCCCN2CCOCC2)CC1	1.58µM*	u	28.2µM*	6.2	-2.2%	50.1µM*
SMILES	JMJD2A Tudor inh	PLK1 PBD inh	HP1b binding inh	PI5P4K alpha inh	KAT2A inh	BAZ2B inh
C/C(CC1CC(COCC(C)C)OC1=O)=N\Nc1nc(-c2ccccc2)cs1 (stereo not drawn)	u	21.2µM*	-14.5%	x	-20.7%	u
Cc1ccc(C(=O)O)cc1N=Cc1cc(Br)cc(Br)c1O	u	u	0.9%	-55.8*	-5.3%	-10.1%
COc1ccc2c(c1)C1=NN(/C(C)=C/C(C)=O)C(c3ccc(F)cc3)C1CC2 (stereo not drawn)	u	2.4%	-14.0%	-11.8	2.5%	0.7%
COc1ccc(/C=C2\C(=O)ON=C2c2ccccc2)cc1OC	-11.3%	2.99µM*	46.4%	-62.2*	-21.9%	2.4%
CCOC(=O)C1=C(C)N(c2ccccc2)C(=O)/C1=C\c1cccs1	u	0.2%	28.2µM*	2.1	-3.7%	10µM*
CC(=Nc1ccccc1)C1=C(O)CCCC1=O	25.1µM*	-11.5%	0.9%	1.4	-4.3%	4.2%
O=C(NCc1ccccn1)c1[nH]c(C(F)(F)F)nc1-c1ccccc1	x	-8.5%	x	3.4	x	x
O=C(NC(=S)N1CCCCC1CO)c1cccs1 (stereo not drawn)	2.82µM*	21.2µM*	-31.7%	3.8	-5.2%	x
Cc1ccc(C(=O)Nc2ccc(N3CCN(C(=O)c4ccco4)CC3)cc2)cc1	79.4µM*	u	-7.0%	-17.5	-0.5%	-27.7%
COc1ccc(Cl)cc1NC(=O)Cn1c(=O)n(Cc2ccco2)c(=O)c2cccnc21	-5.5%	x	59.7%	x	-0.6%	8.6%
O=C(COC(=O)c1ccc(F)cc1F)c1ccc[nH]1	-10.1%	-1.0%	20.3%	-21.0	-3.0%	-6.3%
CCN(CC)CCOC(=O)c1ccc(N/C=C(/C#N)c2nc(-c3ccc(OC)c(OC)c3)cs2)cc1	35.5µM*	4.8%	14.1µM*	-76.7*	-24.4%	-32.7%
CCN(CC)c1ccc(NC(=O)c2ccco2)cc1	u	-1.7%	-0.8%	x	-5.4%	-33.8%
